According to PubChem BioAssay (NCI):
Several values for one entry are separate records, joined by “and”; a condition that tells them apart may be missing. Equal entries are not always repeated. The panel holds about 83,000 compounds, 20% with a hit somewhere; the sample as a whole holds those more often.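 Each cell line was grown in a 96-well plate and treated with one concentration of compound for 48 hours. Values below 10 were considered active.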 Activity calls are given as the source filed them.

Assays:
Assay in all cases: NCI-60 one-dose screen, 48 h (100 = growth as untreated, 0 = no growth, -100 = all killed)
HT29 colon = details: 10 µM
SNB-75 CNS = details: 10 µM
SNB-19 CNS = details: 10 µM
U251 CNS = details: 10 µM unless noted
PC-3 prostate = details: 10 µM
SK-MEL-5 melanoma = details: 10 µM unless noted
UACC-62 melanoma = test system: UACC-62 melanoma
LOX IMVI melanoma = details: 10 µM unless noted
SK-MEL-28 melanoma = details: 10 µM
SK-MEL-2 melanoma = details: 10 µM
SN12C renal = details: 10 µM
UO-31 renal = details: 10 µM
TK-10 renal = test system: TK-10 renal
ACHN renal = details: 10 µM
CAKI-1 renal = details: 10 µM
CCRF-CEM leukemia = details: 10 µM
MOLT-4 leukemia = details: 10 µM
HCT-15 colon = details: 10 µM
EKVX NSCLC = details: 10 µM
A498 renal = details: 10 µM

Measured: growth

COc1cccc2c1C(=O)c1c(O)c3c(c(O)c1C2=O)C[C@@](O)(C(C)=O)C[C@@H]3OC1CC(N)C(O)C(C)O1 (stereo not given in full)
inactive: UO-31 renal 11.3% | TK-10 renal; 10 µM 18.5%
active: HT29 colon 1.89% | SNB-75 CNS -82.7% | SNB-19 CNS -9.95% | U251 CNS 3.16% | PC-3 prostate -25.8% | SK-MEL-5 melanoma -90.5% | UACC-62 melanoma; 10 µM -71.8% | UACC-62 melanoma; 50 µM -98.9% and -100% | LOX IMVI melanoma 1.63% | SK-MEL-28 melanoma -51% | SK-MEL-2 melanoma -38.6% | SN12C renal 8.87% | TK-10 renal; 50 µM -97.7% and -90.9% | ACHN renal 0.546% | CAKI-1 renal -31.1% | CCRF-CEM leukemia -24.1% | MOLT-4 leukemia -26.1%

Cc1cc(O)c(C(C)C)cc1Cl
inactive: HCT-15 colon 106% | HT29 colon 103% | SNB-75 CNS 93.2% | SNB-19 CNS 103% | U251 CNS 101% | PC-3 prostate 101% | SK-MEL-5 melanoma 103% | UACC-62 melanoma; 10 µM 103% | LOX IMVI melanoma 98.3% | SK-MEL-28 melanoma 105% | SK-MEL-2 melanoma 117% | EKVX NSCLC 103% | SN12C renal 104% | UO-31 renal 89.8% | TK-10 renal; 10 µM 97.6% | ACHN renal 106% | CAKI-1 renal 99.7% | CCRF-CEM leukemia 104% | MOLT-4 leukemia 99%

Clc1cc(Cl)c(Cl)nn1
inactive: HCT-15 colon 107% | HT29 colon 99.2% | SNB-75 CNS 107% | SNB-19 CNS 94.2% | U251 CNS 81.1% | PC-3 prostate 80.9% | SK-MEL-5 melanoma 103% | UACC-62 melanoma; 10 µM 88.7% | LOX IMVI melanoma 95.7% | SK-MEL-28 melanoma 116% | SK-MEL-2 melanoma 99.9% | SN12C renal 98% | UO-31 renal 106% | TK-10 renal; 10 µM 146% | ACHN renal 113% | CAKI-1 renal 109% | CCRF-CEM leukemia 88.7%

COC1OCC(O)C(O)C1O (stereo not given)
inactive: HT29 colon 104% | SNB-75 CNS 80.8% | SNB-19 CNS 113% | U251 CNS 94.5% | PC-3 prostate 92.4% | SK-MEL-5 melanoma 101% | UACC-62 melanoma; 10 µM 105% | LOX IMVI melanoma 95.3% | SK-MEL-28 melanoma 106% | SK-MEL-2 melanoma 114% | SN12C renal 103% | UO-31 renal 86.2% | TK-10 renal; 10 µM 92.9% | ACHN renal 111% | CAKI-1 renal 89.7% | A498 renal 84.5% | CCRF-CEM leukemia 107% | MOLT-4 leukemia 101%

CC(=O)Nc1cc(C)ccc1C
inactive: HCT-15 colon 101% | HT29 colon 95.3% | SNB-75 CNS 96.2% | SNB-19 CNS 101% | U251 CNS 101% | PC-3 prostate 106% | SK-MEL-5 melanoma 93.3% | UACC-62 melanoma; 10 µM 98.3% | LOX IMVI melanoma 101% | SK-MEL-28 melanoma 105% | SK-MEL-2 melanoma 101% | SN12C renal 101% | UO-31 renal 88.1% | TK-10 renal; 10 µM 96.2% | ACHN renal 106% | CAKI-1 renal 98.6% | CCRF-CEM leukemia 128% | MOLT-4 leukemia 110%

O=C1C=CC(=CC=C2C=CN(CCCCCCCCCCCO)C=C2)C=C1
active: SK-MEL-5 melanoma -54.3%
inactive: HCT-15 colon 89.8% | HT29 colon 22.5% | SNB-75 CNS 53.4% | U251 CNS 25% | PC-3 prostate 17.5% | UACC-62 melanoma; 10 µM 29.6% | LOX IMVI melanoma 18.8% | SK-MEL-28 melanoma 37.6% | SK-MEL-2 melanoma 33.5% | SN12C renal 10.4% | TK-10 renal; 10 µM 58.8% | ACHN renal 90.9% | CAKI-1 renal 90.4% | CCRF-CEM leukemia 29.5% | MOLT-4 leukemia 41.9%

COc1c(O)cc2oc3cc(O)c(CC=C(C)C)c(O)c3c(=O)c2c1CC=C(C)C
active: LOX IMVI melanoma 0.237%
inactive: HCT-15 colon 24.1% | HT29 colon 27.6% | SNB-75 CNS 82.7% | SNB-19 CNS 96.4% | U251 CNS 47.9% | PC-3 prostate 41.1% | SK-MEL-5 melanoma 90% | SK-MEL-28 melanoma 87.8% | SK-MEL-2 melanoma 89.8% | SN12C renal 51.5% | UO-31 renal 49.3% | TK-10 renal; 10 µM 89.1% | ACHN renal 58.8% | CAKI-1 renal 56.2% | A498 renal 97.2% | CCRF-CEM leukemia 47.8% | MOLT-4 leukemia 42.3%
